Activity calls are given as the source filed them. The rule behind the calls is not given here.

The assay in a line: C difficile toxins, biochemical counterscreen, UDPG substrate absence, confirmatory dose response (AID 720650). The conditions noted are these: series mostly up to 19.5 µM.
Regarding `Cc1ccc(-c2csc(NC(=O)/C=C/c3ccco3)c2C(=O)O)cc1`, the AC50 result is “inactive”.
Take `Cc1ccn(CCC(=O)NC2CC(C)(C)Cc3c2cnn3-c2ccccc2C)n1` (stereo unspecified): the AC50 entry was “inactive”.
Regarding `COc1ccc(/C=C2/C(=O)C(C)(C(C)C)CCC2C)cc1` (stereo unspecified), the AC50 result was “inactive”.
To `CC(=O)Nc1n[nH]c(=S)s1` belongs > 39 µM (inactive); to `Cc1ccc2ccc[n+](Cc3ccccc3)c2c1`, “inactive”.
On to `CCCC(=O)Nc1sc2c(c1C(=O)Nc1ccccn1)CCCC2`, for which the AC50 result is “inactive”.
On to `O=C(C[C@@H]1CC[C@@H]2[C@H](COC[C@@H](O)CN2C(=O)c2ccccn2)O1)NC1CCC1`, for which the AC50 result was “inactive”.
Take `CC(C)(C)C(=O)C1=C(O)C(=O)N(c2ccccc2)C1c1ccccc1` (stereo unspecified): the AC50 is > 39 µM (inactive).
Next, `Oc1ccc(CCNc2ncnc3ccc(Cl)cc23)cc1`: 19.5 µM (active).
Regarding `COc1c2ccc(C(=O)NCCCCc3ccccc3)cc2nn1C`, the AC50 result is “inactive”.
Regarding `COc1cc2ccccc2cc1C(=O)N/N=C/c1cccs1`, the AC50 entry was “inactive”.
Consider `NC(=O)c1ccc(NC(=O)CSc2nnc(C3CC3)n2C2CC2)cc1`, for which the AC50 entry is “inactive”.
Turning to `O=C1c2c(O)ccc(O)c2C(=O)c2c(NCCNCCO)ccc(NCCNCCO)c21`, the AC50 was 17.5 µM (active).
With `CC(C)(C)N1C(=O)c2ccc(C(=O)Nc3ccc(O)cc3)cc2C1=O`, the AC50 is 8.25 µM (active).
Turning to `CCC(C)NC(=O)CSc1nc2cc(S(=O)(=O)N3CCOCC3)ccc2n1CC` (stereo unspecified), the AC50 result was “inactive”.
Consider `COc1ccc(/C=C\c2onc(C)c2S(=O)(=O)N2CCC(C(=O)NCc3ccco3)CC2)cc1`, for which the AC50 entry is “inactive”.
In the case of `Cc1ccc(S(=O)(=O)N2CCOCC2)cc1C(=O)NCCCN1CCCC1=O`, the AC50 entry was “inactive”.
In the case of `Cc1ccc(S(=O)(=O)Nc2cccnc2Oc2ccc(Cl)cc2)cc1`, the AC50 entry is “inactive”.
Next, `CC(C)=CCOc1c2occc2cc2ccc(=O)oc12`: > 39 µM (inactive).
In the case of `c1ccc(SCc2nc3ccccc3s2)nc1`, the AC50 result is “inactive”.
Turning to `O=c1[nH]c(/C=C\c2ccc(O)cc2)nc(O)c1[N+](=O)[O-]`, the AC50 was 12.2 µM (active).

Usually AC50 stands for the midpoint of the concentration-response curve, whichever way the signal moves.

The values above are taken from PubChem BioAssay AID720650 (Broad Institute, 2013).
